Laboratory results reported in the supplement of paper PMC8975748.
Structures can show the parent of a compound that is named as a salt. ± gives the standard deviation of the averaged measurements.

system: Saccharomyces cerevisiae BY4741 SeMeCo community; experiment: mean cell size (pixel area) (pixels); higher = larger cells; settings: 10 µM; 24 h; SM minimal medium
Summary of the method: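 Yeast cells were fixed with paraformaldehyde, imaged by automated confocal microscopy and analysed in Harmony to obtain mean cell pixel area per well. They came from a four-plasmid fluorescent Saccharomyces cerevisiae BY4741 community, each plasmid complementing one auxotrophy and carrying a fluorescent marker. Before imaging, 70 µl of culture at OD600 = 0.3 was incubated for 24 h in SM medium in 384-well plates predosed acoustically with drug (final 10 µM). Values are means of 3 replicates. Same SeMeCo high-content imaging drug screen: Selleck FDA-approved drugs at 10 µM, 24 h in SM medium, 384-well plates, 3 replicates.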

SMILES | mean cell size
CC(C)CCCCC(=O)N[C@@H](CCN)C(=O)N[C@H](C(=O)N[C@@H](CCN)C(=O)N[C@H]1CCNC(=O)[C@H]([C@@H](C)O)NC(=O)[C@H](CCN)NC(=O)[C@H](CCN)NC(=O)[C@H](CC(C)C)NC(=O)[C@@H](Cc2ccccc2)NC(=O)[C@H](CCN)NC1=O)[C@@H](C)O [Polymyxin B sulphate] | 11.1 ± 0.33
CN1CCN(CC(=O)N2c3ccccc3C(=O)Nc3cccnc32)CC1 [Pirenzepine dihydrochloride] | 11.97 ± 0.054
CC(=O)[C@@]1(O)CC[C@H]2[C@@H]3CCC4=CC(=O)CCC4=C3[C@@H](c3ccc(N(C)C)cc3)C[C@@]21C [Ulipristal] | 12.3 ± 0.16
C=CC1=C(C(=O)O)N2C(=O)[C@@H](NC(=O)/C(=N\O)c3csc(N)n3)[C@H]2SC1 [Cefdinir] | 12.48 ± 0.068
C=C1c2cccc(O)c2C(=O)C2=C(O)[C@]3(O)C(=O)C(C(N)=O)=C(O)[C@@H](N(C)C)[C@@H]3[C@@H](O)[C@H]12 [Methacycline HCl] | 12.2 ± 0.23
CN(C)[C@@H]1C(O)=C(C(N)=O)C(=O)[C@@]2(O)C(O)=C3C(=O)c4c(O)cccc4[C@@](C)(O)[C@H]3C[C@@H]12 [Tetracycline HCl] | 12.3 ± 0.19
O=C1C(O)=C([C@H]2CC[C@H](c3ccc(Cl)cc3)CC2)C(=O)c2ccccc21 [Atovaquone] | 12.39 ± 0.12
CO[C@H]1/C=C/O[C@@]2(C)Oc3c(C)c(O)c4c(c3C2=O)C2=NC3(CCN(CC(C)C)CC3)NC2=C(NC(=O)/C(C)=C\C=C\[C@H](C)[C@H](O)[C@@H](C)[C@@H](O)[C@@H](C)[C@H](OC(C)=O)[C@@H]1C)C4=O [Rifabutin] | 12.6 ± 0.21

system: Saccharomyces cerevisiae BY4741 SeMeCo community; experiment: z-score of prototroph abundance vs DMSO median; higher = larger share of this subpopulation than in DMSO controls; settings: 10 µM; 24 h; SM minimal medium; subpopulation (auxotrophy): Prototroph
Summary of the method: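 Scoring was based on each subpopulation's abundance, expressed as a z-score against the vehicle-well median. A Saccharomyces cerevisiae BY4741 community with four plasmids, each restoring one auxotrophy and encoding a distinct fluorescent protein, was pre-grown overnight to OD600 1.0, diluted to 0.3, and added at 70 µl to 384-well plates acoustically predosed with library drugs (10 µM final). It then grew 24 h in minimal SM medium before paraformaldehyde fixation and automated confocal microscopy, with single-auxotroph fluorescent strains setting thresholds and autofluorescence correction.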

SMILES | z-score of prototroph abundance
Nc1ccc(S(=O)(=O)c2ccc(N)cc2)cc1 [Dapson] | -0.54
CN(C)CC(c1ccc(O)cc1)C1(O)CCCCC1 (stereo unspecified) [Desvenlafaxine] | 0.76
NC[C@H]1O[C@H](O[C@H]2[C@H](O)[C@@H](O[C@H]3O[C@H](CO)[C@@H](O)[C@H](N)[C@H]3O)[C@H](N)C[C@@H]2N)[C@H](O)[C@@H](O)[C@@H]1O [Kanamycin sulfate] | -0.43
Cn1nnnc1SCC1=C(C(=O)O)N2C(=O)[C@@H](NC(=O)[C@H](OC=O)c3ccccc3)[C@H]2SC1 [Cefamandole nafate] | -0.92
Cc1c(OCC(F)(F)F)ccnc1C[S@@+]([O-])c1nc2ccccc2[nH]1 [Dexlansoprazole] | 0.34
CCC(=O)O[C@@H]1CC(=O)O[C@H](C)C/C=C/C=C/[C@H](O)[C@H](C)C[C@H](CC=O)[C@H](O[C@@H]2O[C@H](C)[C@@H](O[C@H]3C[C@@](C)(O)[C@@H](OC(=O)CC)[C@H](C)O3)[C@H](N(C)C)[C@H]2O)[C@H]1OC [Midecamycin] | -0.41
CCOc1ccc2nc3cc(N)ccc3c(N)c2c1 [Ethacridine lactate monohydrate] | 3.33
CN1CCN(CC(=O)N2c3ccccc3C(=O)Nc3cccnc32)CC1 [Pirenzepine dihydrochloride] | 0.72
